In all, about 1,600 compounds went through this assay and about 920 (58%) were called active.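 How the source made its calls: active means inhibition above the primary screen's cutoff, the mean inhibition of all screened compounds plus 3 SD (cut at about 13% in these data); inactive means the rest.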 So high a share suggests a set chosen from earlier hits. Not all results are given here.
Target: Galanin receptor type 3 (Homo sapiens) (UniProt O60755)
Assay: blockers of human galanin receptor 3 – cell-based, fluorescence, triplicate, confirmation (AID 652245);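 further: 0% = forskolin plus galanin and 100% = forskolin alone with DMSO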
Conditions: HEK293 GalR3 CNG cAMP biosensor, membrane potential fluorescence; at 3 µM; stronger effect = higher value

Chain of Galanin receptor type 3 (Homo sapiens) (O60755 1-299 limits assumed): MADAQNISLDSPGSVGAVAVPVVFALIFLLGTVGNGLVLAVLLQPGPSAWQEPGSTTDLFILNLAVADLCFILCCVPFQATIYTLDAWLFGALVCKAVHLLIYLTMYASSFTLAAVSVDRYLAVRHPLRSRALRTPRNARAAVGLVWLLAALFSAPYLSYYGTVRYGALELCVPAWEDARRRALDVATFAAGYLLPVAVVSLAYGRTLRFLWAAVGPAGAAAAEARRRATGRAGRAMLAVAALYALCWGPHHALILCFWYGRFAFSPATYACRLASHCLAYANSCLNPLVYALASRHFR

| SMILES | inhibition |
| --- | --- |
| COc1ccc(-n2c(-c3ccccc3)nc3ccccc3c2=O)cc1 | 7.55% (inactive) |
| COC(=O)C1=C(c2cc3ccccc3s2)C[C@@H]2CC[C@H]1N2C(=O)NCc1cccc2ccccc12 | -2.45% (inactive) |
| CCCCCCCCCCCCn1ccc(=N)cc1 | 92.6% (active) |

— PubChem BioAssay AID652245 (The Scripps Research Institute Molecular Screening Center, 2013)
